Screening data: PubChem BioAssay, National Center for Advancing Translational Sciences (NCATS)
Imprint erasure – induces erasure of genomic imprints in mouse ES cells; Potency, µM (series often up to 60.7 µM), for the others: top-dose activity change, positive = activation, hits mostly activators; 110,000 compounds, 0.02% hits; mouse ES Peg3-LacZ reporter, beta-gal luminescence, 40 h
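Gelatin-coated wells received 300 freshly trypsinized female ES cells with a Peg3LacZ-Neo reporter on the maternal allele, then incubated 40 hours at 37C. BetaGlo was added for 5 minutes at room temperature before a single luminescence read.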
HEK293 cAMP cs – raises cAMP in parental HEK293 cells, TSHR agonist counter-screen. AID 938. parental HEK293 CNG cAMP sensor, membrane potential fluorescence. 73,000 compounds, 2.5% hits. Potency, µM (doses to about 57.1 µM), for inactives: at the top dose activation, most hits filed as activators; also: % of control where 0% means no effect; nearly all actives have a fitted effect of over 55% in size
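Parental HEK 293 cells stably expressing a modified CNG channel (no TSHR) report cAMP rise as membrane depolarization. Membrane potential dye with 100 uM RO 20-1724 was loaded for 60 min at room temperature, then compound added for 30 min; fluorescence read at 590 nm.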
TSHR ag – TSH receptor (human) agonism; 73,000 compounds, 0.48% hits; Potency, µM (highest dose often 57.1 µM), for the others: top-dose activation, actives largely listed as activators; HEK293-CNG-TSHR cells (CNG channel as cAMP sensor), membrane potential dye, cAMP; P16473; active = well fitted activation curve with a large enough effect in the main read-out, with a control signal flat, not every such curve was filed as active; inconclusive = small, poorly fitted or top-dose-only effect, or a change in a side signal; inactive = no such curve, though single readings can be large or run the other way; % of control where 0% means no effect;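 also: the control signal comes from parental cells without the receptor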
Target sequence (P16473 whole entry, looked up): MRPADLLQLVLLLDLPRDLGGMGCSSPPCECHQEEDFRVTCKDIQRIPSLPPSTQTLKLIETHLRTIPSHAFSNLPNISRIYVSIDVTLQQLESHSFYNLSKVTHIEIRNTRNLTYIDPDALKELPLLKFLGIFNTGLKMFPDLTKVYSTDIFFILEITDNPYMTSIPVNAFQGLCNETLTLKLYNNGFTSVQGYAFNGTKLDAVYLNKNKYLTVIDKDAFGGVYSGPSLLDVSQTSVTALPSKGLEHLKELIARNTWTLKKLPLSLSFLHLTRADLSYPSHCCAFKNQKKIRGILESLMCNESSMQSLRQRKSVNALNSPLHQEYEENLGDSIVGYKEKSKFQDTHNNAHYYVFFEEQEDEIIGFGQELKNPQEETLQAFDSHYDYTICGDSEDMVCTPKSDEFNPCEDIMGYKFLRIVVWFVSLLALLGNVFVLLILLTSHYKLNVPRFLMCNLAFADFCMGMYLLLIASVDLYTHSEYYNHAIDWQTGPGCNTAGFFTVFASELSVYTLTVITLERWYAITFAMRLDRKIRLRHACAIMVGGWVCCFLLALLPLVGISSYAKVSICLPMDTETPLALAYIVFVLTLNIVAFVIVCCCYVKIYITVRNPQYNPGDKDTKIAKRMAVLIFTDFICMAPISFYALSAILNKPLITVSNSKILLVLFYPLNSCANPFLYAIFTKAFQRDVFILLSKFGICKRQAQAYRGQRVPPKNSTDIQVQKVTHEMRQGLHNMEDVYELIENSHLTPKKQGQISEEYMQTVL
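HEK 293 cells stably expressing TSHR and a modified CNG channel, with CNG-only parental cells as counterscreen, were preloaded 60 min at room temperature with membrane potential dye containing 100 uM RO 20-1724. Compound exposure was 30 min, and depolarization was read as fluorescence at 590 nm.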
* marks the source's active call; other numbers are inactive results; ? = inconclusive; / = no result shown; [ ] = remark or other dose. The sample as a whole holds a higher share of hits than the screen did. Unless noted, calls follow the shape of the dose curve; as a rule, active = well fitted activation curve with a large enough effect; inconclusive = small, poorly fitted or top-dose-only effect; inactive = no such curve, though single readings can be large or run the other way. Potency is read from the fitted curve at half-maximal effect.

SMILES	Imprint erasure	HEK293 cAMP cs	TSHR ag
COc1ccc(C)cc1NC(=O)CN1CCN(c2ccccc2F)CC1	-18%	16µM*	?
Cc1cc(C)n2nc(SCC(=O)c3cc(C)n(-c4cc(C)on4)c3C)nc2n1	-20%	?	?
COc1ccc(-c2noc(-c3cc(C(C)C)[nH]n3)n2)cc1	-8%[10.9 µM]	/	/
O=C(NCc1ccccc1Br)c1ccc2c(c1)nc1n2CCOC1	-10%[10.9 µM]	/	/
COc1ccc(-n2cnnc2SCC(=O)c2cc(C)n(Cc3cccs3)c2C)cc1	-4%	25µM*	?
O=C(NCc1ccco1)c1sc(=S)n2c1[nH]c(=O)c1ccccc12	-12%	25µM*	?
CCOC(=O)C1CCN(C(=O)c2cnn3c(C)cc(C)nc23)CC1	-7%	0%	-2%
CC1(C)CC(=O)C2=C(C1)NC(SCC(=O)Nc1ccccc1)=C(C#N)C2c1ccco1 (centres undefined)	-18%	16µM*	?
CCN1C(C)=C(C(=O)OC)C(c2ccccc2)N2C(=O)[C@@]3(C(=O)OC)O[C@@]12C1C(=O)N(C)C(=O)C13 (some centres undefined)	/	2%[11.4 µM]	1%[11.4 µM]
COc1cccc(-c2nc(NCc3ccccc3OC)c3ccccc3n2)c1	-17%	-7%	/
COC(=O)c1sccc1S(=O)(=O)N(CC(=O)Nc1cc(F)ccc1F)c1ccc(C)c(C)c1	-18%[10.9 µM]	/	/
COc1ccc(-c2nnc(SCC(=O)c3cc(C)n(Cc4cccs4)c3C)o2)cc1	-6%	?	?
COc1cccc(CNC(=O)C(=O)NCC(c2cccs2)S(=O)(=O)c2cccs2)c1 (centres undefined)	6%[10.9 µM]	/	/
CCn1c(SCC(=O)N2CCc3ccccc3C2)nc2c1c(=O)n(C)c(=O)n2C	14%	8%	0%
COc1ccccc1N(CC(=O)Nc1ccc2c(c1)OCO2)S(=O)(=O)c1ccccc1	-17%	?	?
Cc1nc2ncnn2c(Nc2ccc3c(c2)OCO3)c1Cc1ccccc1	-9%	25µM*	?
C[C@@H]1C=C[C@](Cc2ccccc2)(C(=O)NCCN2CCOCC2)N1C(=O)c1ccccc1	-9%	16µM*	?
O=C(Cn1c(=O)n(-c2ccc(Cl)cc2)c(=O)c2c3c(sc21)CCC3)c1ccc(F)cc1	-9%[10.9 µM]	/	/
Cc1ccc(-n2nnnc2SCC(=O)Nc2ccccc2N2CCCCC2)cc1C	-23%	3.2µM*	?
CCOC(=O)Cn1nnnc1C(CC)N(Cc1cccs1)Cc1cc2cc(C)ccc2[nH]c1=O (centres undefined)	/	4µM*	?
CCOc1ccccc1CNC(=O)c1cnn(-c2ccc(C)cc2)c1-n1cccc1	-6%[10.9 µM]	/	/
NCCC[C@@H](CC(=O)N[C@@H]1CCCC[C@H]1C(=O)N[C@H](CC(=O)N[C@@H](CCC(=O)O)CC(=O)O)Cc1ccccc1)NC(=O)C[C@H](Cc1ccccc1)NC(=O)[C@@H]1CCCC[C@H]1N	/	0.032µM*	?
Cc1ccc(S(=O)(=O)N2CCC(C(=O)N3Cc4ccccc4C3)CC2)cc1	-10%	7%	18%
Cc1ccc(Cl)cc1N1CCN(C(c2cccnc2)c2nnnn2C2CCCCC2)CC1 (centres undefined)	-4%	26%	3%
CCOC(=O)Cc1csc(NC(=O)COc2ccccc2)n1	-22%	7%	8%
SMILES	Imprint erasure	HEK293 cAMP cs	TSHR ag
COc1cccc([C@@H]2Oc3ccc(OC)cc3/C(=N/O[C@@H](C)CN3CCCc4nc(C)c(C)cc43)[C@@H]2O)c1	/	4µM*	?
COc1ccc(S(=O)(=O)N2CCC(Oc3ccc(-n4cnnn4)cc3)CC2)cc1OC	15%[10.9 µM]	/	/
COc1ccccc1N(CCC#N)C(=O)CSc1ccc2c(c1)OCCO2	-16%	5%	25µM*
CCN(CC)CCCNC(=O)c1oc2c(c1C)-c1nn(Cc3ccc(Cl)cc3)cc1CC2	-16%[10.9 µM]	/	/
O=C(Nc1ccccc1C(F)(F)F)N1CCCCCC1	-12%	8%	20%
O=C(CSc1nnc(-c2ccc(O)cc2)n1Cc1ccco1)c1cccs1	-13%	27%	10µM*
O=C(NC1(C(F)(F)F)C(=O)Nc2c1c(=O)[nH]c(=O)n2-c1ccc(F)cc1)c1ccccc1 (centres undefined)	4%[10.9 µM]	/	/
CC(C)CC(c1nnnn1CC1CCCO1)N1CCN(C2CCCC2)CC1 (centres undefined)	-5%	28%	6%
CCOC(=O)c1[nH]c(C)c(C(=O)c2cc(F)ccc2F)c1C	-33%	12%	32µM*
